Reference: PubChem BioAssay (Tox21)
Records with an inconclusive call do not appear. Activity calls are given as the source filed them. Unless noted, the call rests on the fitted dose curve; in most records, active means well fitted curve in the direction sought with a large enough effect in the repeat runs; inconclusive means weak or mixed curves; inactive means no such curve, though single readings can be large; an effect the other way counts as inactive or inconclusive.

Columns and labels:
[1] = qHTS assay to identify small molecule antagonists of the retinoid acid receptor (RAR) signaling pathway - cell viability counter screen (AID 1159551); further: nearly all actives have a fitted effect of over 35% in size
Method in brief: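 Cytotoxicity counter screen: ATP content quantified by CellTiter-Glo luminescence in C3RL4 cells treated 6 hr at 37 C with compound and retinol (1 uM final). Cells plated at 1,000/well and cultured overnight before dosing.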

[2] = qHTS assay to identify small molecule antagonists of the retinoic acid receptor (RAR) signaling pathway (AID 1159552; further: nearly all actives have a fitted effect of over 50% in size)
Method in brief: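 RARE-luc C3RL4 cells; cpds + 1 uM (final) retinol, 6 hr, 37 C/5% CO2; luciferase reagent, 30 min RT, luminescence readout. Inhibitors of retinol-driven signal scored.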

[3] = qHTS assay to identify small molecule agonists of the retinoic acid receptor (RAR) signaling pathway (AID 1159553)
Method in brief: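 Luminescence was measured 30 min after luciferase reagent addition at room temperature. Before that, C3RL4 reporter cells (1,000 per well, plated overnight) were treated with compound for 6 hr at 37 C and 5% CO2.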

[4] = qHTS assay to identify small molecule antagonists of the estrogen related receptor (ERR) signaling pathway from Tox21 library - cell viability counter screen (AID 1224834); further: nearly all actives have a fitted effect of over 30% in size; further: potency means the concentration at half of the fitted maximal effect
Method in brief: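 CellTiter-Fluor fluorescence, read after 30 min at 37 C, measures viability of ERR cells. Cells plated at 2,000/well and incubated 6 h before pin-tool compound addition, then exposed 17.5 hours at 37 C.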

[5] = biological target: Luciferin 4-monooxygenase (Photinus pyralis) (UniProt P08659); test: qHTS assay to identify small molecule inhibitors of firefly luciferase (AID 1224835); further: series mostly up to about 120 µM; nearly all actives have a fitted effect of over 25% in size
Luciferin 4-monooxygenase (Photinus pyralis), sequence (P08659 whole entry, looked up): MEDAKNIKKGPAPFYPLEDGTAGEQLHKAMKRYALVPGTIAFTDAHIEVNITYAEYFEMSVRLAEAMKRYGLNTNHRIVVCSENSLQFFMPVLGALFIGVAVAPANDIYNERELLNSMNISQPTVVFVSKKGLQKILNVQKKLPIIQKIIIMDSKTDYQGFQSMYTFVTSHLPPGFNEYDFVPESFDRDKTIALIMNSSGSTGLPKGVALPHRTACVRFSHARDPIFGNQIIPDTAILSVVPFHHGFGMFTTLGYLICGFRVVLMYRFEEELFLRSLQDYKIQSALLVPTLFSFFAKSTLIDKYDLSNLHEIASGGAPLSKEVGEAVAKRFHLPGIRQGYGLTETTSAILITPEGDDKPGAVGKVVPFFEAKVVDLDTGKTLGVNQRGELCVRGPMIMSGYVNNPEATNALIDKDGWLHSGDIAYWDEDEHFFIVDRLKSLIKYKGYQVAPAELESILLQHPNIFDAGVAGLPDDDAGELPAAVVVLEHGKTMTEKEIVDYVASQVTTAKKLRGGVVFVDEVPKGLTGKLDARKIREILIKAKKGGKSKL
Method in brief: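 Quantitative HTS format; KM concentrations of both substrates. Purified P. pyralis FLuc activity quantified from luminescence images.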

[6] = qHTS assay to identify small molecule agonists of the constitutive androstane receptor (CAR) signaling pathway - cell viability counter screen (AID 1224836); further: series mostly up to about 92 µM; nearly all actives have a fitted effect of over 45% in size
Method in brief: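 HepG2 cells stably carrying hCAR and a CYP2B6-2.2kb reporter were plated 4 h, then given compounds at 15 concentrations plus PK11195 (final 0.75 uM). After 23 h at 37 C, viability was read by CellTiter-Fluor fluorescence.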

[7] = qHTS assay to identify small molecule antagonists of the constitutive androstane receptor (CAR) signaling pathway - cell viability counter screen (AID 1224837); further: series mostly up to about 92 µM; nearly all actives have a fitted effect of over 45% in size
Method in brief: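 Cytotoxicity counter-screen: CellTiter-Fluor fluorescence after 23 h compound exposure (15-point qHTS) in double-stable HepG2-CYP2B6-hCAR cells, with 50 nM CITCO added.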

[8] = biological target: Nuclear receptor subfamily 1 group I member 3 (Homo sapiens) (UniProt Q14994); test: qHTS assay to identify small molecule antagonists of the constitutive androstane receptor (CAR) signaling pathway (AID 1224838); further: nearly all actives have a fitted effect of over 40% in size
Nuclear receptor subfamily 1 group I member 3 (Homo sapiens), sequence (Q14994 whole entry, looked up): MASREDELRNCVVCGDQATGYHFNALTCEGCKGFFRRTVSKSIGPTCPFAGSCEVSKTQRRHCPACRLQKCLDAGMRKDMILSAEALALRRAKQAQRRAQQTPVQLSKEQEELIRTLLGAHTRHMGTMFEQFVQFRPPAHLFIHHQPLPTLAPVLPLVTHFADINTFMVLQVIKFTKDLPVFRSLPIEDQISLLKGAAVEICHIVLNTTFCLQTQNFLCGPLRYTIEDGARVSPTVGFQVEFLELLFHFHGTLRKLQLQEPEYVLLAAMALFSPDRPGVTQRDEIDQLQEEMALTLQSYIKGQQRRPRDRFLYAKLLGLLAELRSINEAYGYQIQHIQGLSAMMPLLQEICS
Method in brief: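 Antagonism measured as luciferase signal (ONE-Glo, 30 min, room temperature) in CAR-stimulated cells: HepG2-CYP2B6-hCAR double-stable line exposed 24 hr at 37 C to compound in a 15-point series plus 50 nM CITCO.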

[9] = biological target: Nuclear receptor subfamily 1 group I member 3 (Homo sapiens) (UniProt Q14994); test: qHTS assay to identify small molecule agonists of the constitutive androstane receptor (CAR) signaling pathway (AID 1224839); further: nearly all actives have a fitted effect of over 15% in size; further: potency means the concentration at half of the fitted maximal effect
Method in brief: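 HepG2 cells stably expressing hCAR and a CYP2B6-2.2kb luciferase reporter were treated with compounds at 15 concentrations plus 0.75 uM PK11195 (final) for 24 h at 37 C; luminescence was read after ONE-Glo addition.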

[10] = qHTS assay to identify small molecule antagonists of the estrogen related receptor signaling pathway with the pleiotropic PPARgamma coactivator (PGC) from Tox21 10K library (AID 1224841; call rule not given here; further: series mostly up to about 92 µM; actives are mostly falling curves and most rising ones were filed inactive; nearly all actives have a fitted effect of over 50% in size)
Method in brief: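 Luminescence (One-Glo, 30 min at room temperature) after 18 h compound treatment at 37 C of PGC/ERR reporter cells plated at 2,000 cells/well and settled 6 h beforehand.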

[11] = qHTS assay to identify small molecule agonists of the RXR signaling pathway - cell viability counter screen (AID 1159529);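 further: HEK 293T cells carrying an RXR-alpha UAS beta-lactamase reporter; series mostly up to about 77 µM; nearly all actives have a fitted effect of over 50% in size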
Method in brief: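 RXR-alpha-UAS-bla HEK 293T cells in medium with 2% charcoal-stripped FBS were preincubated 5 hr, then exposed to compounds for 16 hr at 37 C. Viability was read as CellTiter-Glo luminescence after 30 min at room temperature.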

[12] = qHTS assay to identify small molecule antagonists of the estrogen related receptor signaling pathway with the pleiotropic PPARgamma coactivator (PGC) from Tox21 10K library - cell viability counter screen (AID 1224840; active means well fitted cell-killing curve with a large enough effect in the repeat runs, not every such curve was filed as active; further: nearly all actives have a fitted effect of over 40% in size)
Method in brief: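 Counter-screen for cytotoxicity: after 17.5 h compound exposure at 37 C, CellTiter-Fluor reagent added to PGC/ERR cells for 30 min and fluorescence read. Cells were seeded at 2,000 per well 6 h before dosing.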

[13] = qHTS assay to identify small molecule antagonists of the estrogen related receptor (ERR) signaling pathway (AID 1224819; further: potency means the concentration at half of the fitted maximal effect; nearly all actives have a fitted effect of over 50% in size)
Method in brief: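 LOPAC library screened for antagonism as reduced One-Glo luminescence in ERR reporter cells (2,000/well). Compounds were added after 6 h pre-incubation and left 18 h at 37C; reading followed a 30 min room-temperature reagent step.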

[14] = qHTS assay to identify small molecule agonists of the estrogen related receptor (ERR) signaling pathway (AID 1224820)
Method in brief: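 Luminescence readout (One-Glo, 30 min RT) from NTP-supplied ERR cell line exposed to compounds for 18 h at 37 C. Cells seeded 2,000 per well and pre-incubated 6 h before pin-tool compound transfer.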

[15] = system: estrogen-related receptor alpha (ERRalpha) with PGC-1alpha coactivator, human; test: qHTS assay to identify small molecule antagonists of the estrogen related receptor signaling pathway with the pleiotropic PPARgamma coactivator (PGC) (AID 1224821; calls by dose curve)
Method in brief: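 PGC/ERR reporter cells; 6 h pre-incubation 37 C/5% CO2; pin-tool compound in DMSO, 18 h 37 C; One-Glo added, 30 min RT; luminescence read. qHTS antagonist mode.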

[16] = qHTS assay to identify small molecule agonists of the estrogen related receptor signaling pathway with the pleiotropic PPARgamma coactivator (PGC) (AID 1224823)
Method in brief: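 Luminescence readout (One-Glo, 30 min RT) from PGC/ERR cell line treated 18 h at 37 C with pin-tool-delivered DMSO compound solutions; cells plated 6 h before dosing. Quantitative HTS format.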

Measured: Potency

CO[C@@H]1[C@@H](O[C@@H]2O[C@H](C)[C@@H](O[C@H]3C[C@@](C)(O)[C@@H](O)[C@H](C)O3)[C@H](N(C)C)[C@H]2O)[C@@H](CC=O)C[C@@H](C)[C@@H](O[C@@H]2CC[C@H](N(C)C)[C@@H](C)O2)/C=C/C=C/C[C@@H](C)OC(=O)C[C@H]1OC(C)=O
inactive: [1] | [2] | [3] | [4] | [5] | [6] | [7] | [8] | [9]

CC(C)(C)NCC(O)COc1ccc(NC(=O)NC2CCCCC2)cc1 (stereo not drawn)
inactive: [1] | [2] | [4] | [5] | [6] | [8]

COC(=O)C(C)(C)C
inactive: [1] | [2] | [3] | [5] | [6] | [7] | [8] | [9] | [10]

C[C@H](CN1CCCC1)C(=O)c1ccc(C(F)(F)F)cc1
inactive: [1] | [2] | [3] | [4] | [5] | [6] | [9]

Nc1ccccc1Nc1ccccc1
active: [9] 54.6 µM
inactive: [11] | [2] | [6] | [8]

C=C[Si]1(C)O[Si](C)(C=C)O[Si](C)(C=C)O[Si](C)(C=C)O1 (stereo not drawn)
inactive: [1] | [2] | [4] | [5] | [6] | [7] | [8] | [9] | [12]

CC1=C(C)C(=O)C(CCCCC#CCCCC#CCO)=C(C)C1=O
active: [13] 12.8 µM | [4] 23.7 µM
not listed: [9] | [10] | [11]
inactive: all other assays above
